# Assay outcomes: PubChem BioAssay, Sanford-Burnham Center for Chemical Genomics
# SENP6 inh – blocks the human protease SENP6; Q9GZR1; Recombinant SENP6 catalytic domain, aminoluciferin luminescence; inhibition, % at 10 µM; 1.8% of 330,000 active; AID 2599;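 active = inhibition above about 50% at the single tested dose, limit read from the data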;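 note: plate controls were DMSO wells with enzyme for no effect and DMSO wells lacking enzyme for full effect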
# Target sequence (Q9GZR1 628-1112 limits assumed): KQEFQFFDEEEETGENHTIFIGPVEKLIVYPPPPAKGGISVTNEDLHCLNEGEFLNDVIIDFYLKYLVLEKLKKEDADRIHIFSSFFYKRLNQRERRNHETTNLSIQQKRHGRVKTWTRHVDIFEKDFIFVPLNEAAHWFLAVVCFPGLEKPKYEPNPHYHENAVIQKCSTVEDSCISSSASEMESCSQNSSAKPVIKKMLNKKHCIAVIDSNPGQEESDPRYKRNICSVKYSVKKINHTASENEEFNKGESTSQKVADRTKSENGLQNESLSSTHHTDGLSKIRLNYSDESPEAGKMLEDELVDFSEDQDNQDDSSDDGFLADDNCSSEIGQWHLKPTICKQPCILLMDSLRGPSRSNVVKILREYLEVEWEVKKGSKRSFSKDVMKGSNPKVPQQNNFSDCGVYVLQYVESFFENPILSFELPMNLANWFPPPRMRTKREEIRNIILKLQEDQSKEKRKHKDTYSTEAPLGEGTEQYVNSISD
# PPC-1+TRAIL kill – compounds killing PPC-1 cancer cells with TRAIL present (potentiator screen, no TRAIL-free arm). PPC-1 cells + TRAIL, ATPLite viability luminescence. 0.41% of 220,000 active. AID 1443. cell killing (% activity), % at 4 µM or 5 µM;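 active = cell killing above 50% in the first pass at 4 µM, then a duplicate retest at 5 µM averaging 50% or more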;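 note: plate controls were cells with TRAIL plus DMSO for no effect and medium-only wells lacking cells for full effect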
# SENP8 block-1 – inhibitors of human SENP8 protease; AID 602440; recombinant SENP8, Nedd8 substrate fluorescence; 0.64% of 360,000 active; Q96LD8; inhibition, % at 20 µM; in the data active = inhibition mostly above about 40%, no sharp cut-off; inactive = mostly below about 27%
# SENP8 block-2 – inhibitors of human SENP8 protease. purified SENP8, Z-RLRGG-aminoluciferin cleavage, luminescence. inhibition, % at 10 µM. 1.2% of 330,000 active. AID 2540; in the data active = inhibition above about 50%
# C8 TRAIL sens – sensitizes caspase-8 expressing cells to TRAIL. NB7+C8 cells + TRAIL, ATPlite viability luminescence. inhibition (viability loss, TRAIL sensitization), % at 10 µM. 1% of 360,000 active;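 active = compounds causing at least 50% loss of cell viability in the single-dose screen, relative to plate controls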
# SENP7 block – blocks the human protease SENP7; Q9BQF6; 1.5% of 330,000 active; recombinant SENP7, Z-RLRGG-aminoluciferin luminescence, 40 min; AID 434973; inhibition, % at 5 µM;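 active = inhibition above about 50% at the single test dose, limit read from the data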;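 note: plate controls were DMSO with enzyme for no effect and no enzyme buffer wells for full effect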
# SENP8 confirm – human SENP8 inhibition, confirmed | shares compounds with SENP7 block | Recombinant SENP8, Z-RLRGG-aminoluciferin luminescence, 60 min | inhibition, % at 12.5 µM | 40% of 6,200 active;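 active = mean inhibition across replicates above about 50%, limit read from the data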
# SENP6 confirm – human SENP6 inhibition, confirmed | shares compounds with SENP7 block | recombinant SENP6, Z-RLRGG-aminoluciferin luminescence | inhibition, % at 12.5 µM | 58% of 6,200 active | AID 488915
# SENP7 confirm – human SENP7 inhibition, confirmed; recombinant SENP7, Z-RLRGG-aminoluciferin luminescence, 40 min; AID 488917; shares compounds with SENP7 block; inhibition, % at 12.5 µM; 69% of 6,200 active
# Casp3 select – selectivity test for SENP inhibitors: human caspase-3 inhibition | shares compounds with SENP7 block | purified caspase-3, Z-DEVD-aminoluciferin luminescence, 60 min | inhibition, % at 12.5 µM | 60% of 6,200 active | AID 488918;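 active = mean inhibition above about 50%, limit read from the data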;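 note: plate controls were enzyme with DMSO for no effect and wells without caspase-3 for full effect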
# Luc interf – luminescence interference (SENP counter-screen). 39% of 6,200 active. inhibition, % at 12.5 µM. shares compounds with SENP7 block. Pre-incubated SENP8/Z-RLRGG-aminoluciferin, luciferase luminescence interference;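 active = mean inhibition above about 50% when retested at one dose, limit read from the data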;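 note: plate controls were DMSO wells with completed reaction for no effect and substrate without enzyme for full effect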
# Numbers without * were called inactive; x = no result shown. A selection: hits, their analogues and other compounds. The true share with any hit is near 3%.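 Rule for the calls, unless noted: active = mean inhibition above about 50% in the one-dose retest (limit read from the data); inactive = the rest.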
SMILES,SENP6 inh,PPC-1+TRAIL kill,SENP8 block-1,SENP8 block-2,C8 TRAIL sens,SENP7 block,SENP8 confirm,SENP6 confirm,SENP7 confirm,Casp3 select,Luc interf
COc1ccc(NC(=O)c2ccc(OC(F)F)cc2)cc1Cl,93*,37,-3,95*,42,97*,86*,95*,100*,92*,76*
COc1ccc2oc(C(=O)NCCc3ccccc3)c(C)c2c1,90*,x,-201,84*,49,88*,93*,92*,100*,86*,72*
CCC(=O)N(c1ccc(F)cc1)C1C=CS(=O)(=O)C1 (stereo unspecified),6,4,8,-22,14,95*,4,4,0,0,-1
O=C1c2cc3c(cc2CCC1c1ccc2c(c1)OCO2)OCO3 (stereo unspecified),x,x,-3,x,7,x,x,x,x,x,x
CCOC(=O)N1CCN(S(=O)(=O)N2CCCC(C(=O)NCc3cc(Br)ccc3OC)C2)CC1 (stereo unspecified),x,x,21,x,-13,x,x,x,x,x,x
NC(=O)C1CN(C(=O)c2cccc(S(=O)(=O)N3CCc4ccccc43)c2)c2ccccc2O1 (stereo unspecified),-10,x,9,-4,-2,-1,x,x,x,x,x
CC(OC(=O)CCN1C(=O)C2CC=CCC2C1=O)C(=O)Nc1ccc(F)cc1 (stereo unspecified),x,x,-2,x,-16,x,x,x,x,x,x
Cc1cc(SCC(=O)Nc2ccc3[nH]c(=O)[nH]c3c2)nc2ccccc12,-29,x,-2,-16,23,-8,x,x,x,x,x
Cc1ccc(C2=NNC(c3cccc(F)c3)S2)cc1 (stereo unspecified),89*,x,-166,87*,66*,95*,46,51*,45,51*,10
Cc1oc(/N=C/c2ccc(O)cc2O)c(C#N)c1C,57*,18,-12,32,1,-9,81*,82*,94*,56*,27
Cc1cc(C(F)(F)F)n2[nH]c(=O)c(N=Nc3ccccc3)c2n1,2,x,29,-6,-9,-17,x,x,x,x,x
Nc1ccccc1N=Nc1ccccc1N,86*,x,-88,77*,24,85*,85*,83*,96*,73*,64*
N/C(=N\OC(=O)c1ccccc1F)c1cccc([N+](=O)[O-])c1,13,x,19,34,9,64*,24,44,78*,51*,43
CCN(CC(=O)Nc1ccc2c(c1)OCCO2)CC(=O)Nc1ccc(C)c(S(=O)(=O)N(C)C)c1,2,x,-2,5,-14,2,x,x,x,x,x
O=C(O/N=C1\CCCc2ccccc21)c1cccc(Cl)c1,83*,31,5,46,-3,82*,66*,64*,90*,65*,43
O=C(OCc1nc2ccccc2s1)c1ccccc1O,92*,16,3,85*,1,86*,89*,90*,98*,83*,74*
O=C(Nc1nc2ccc(Cl)cc2s1)c1ccco1,86*,8,-166,81*,40,89*,41,80*,59*,86*,17
COc1ccc(S(=O)(=O)N2CCCCCC2)cc1NC(=O)CN1C(=O)CNC1=O,9,x,14,5,-4,0,x,x,x,x,x
O=C(O)c1ccc2c3n(nc2c1)-c1ccc(Cl)cc1CO3,98*,x,x,94*,x,94*,98*,99*,103*,98*,96*
OC[C@@H]1CN(CCN2CCOCC2)C[C@H](n2cnc3c(NC4CCC4)ncnc32)O1,x,x,3,x,-3,x,x,x,x,x,x
CC(=O)c1c(C)[nH]c(C(=O)Nc2ccc(Cl)cc2)c1C,-7,x,-11,-9,-6,-12,x,x,x,x,x
O=C(COc1ccc2c3c(c(=O)oc2c1)CCC3)Nc1ccccn1,1,x,-242,38,8,89*,31,28,14,66*,19
COc1cc(Cl)c(C)cc1NC(=O)c1ccccc1NC(=O)CN1CCN(C(C)=O)CC1,x,x,7,x,0,x,x,x,x,x,x
O=[N+]([O-])c1ccc2nc(-c3ccccc3)[nH]c2c1,82*,16,16,79*,12,85*,6,81*,95*,83*,82*
N#CCCN(Cc1ccccc1)S(=O)(=O)c1cccs1,-7,x,8,-3,-14,2,x,x,x,x,x
SMILES,SENP6 inh,PPC-1+TRAIL kill,SENP8 block-1,SENP8 block-2,C8 TRAIL sens,SENP7 block,SENP8 confirm,SENP6 confirm,SENP7 confirm,Casp3 select,Luc interf
CCN1C(=O)C(=O)N(CC(=O)Nc2ccccc2OC(F)F)C1=O,-5,x,4,-13,-8,-11,x,x,x,x,x
COC(=O)c1nn(-c2ccc3c(c2)OCO3)cc1O,72*,19,-265,48,14,79*,67*,64*,90*,91*,72*
COc1cccc(-c2nc(-c3ccc(NC(=O)c4cccnc4)cc3)no2)c1,-5,-19,23,-6,9,5,x,x,x,x,x
OCC1OC(Oc2c[nH]c3ccccc23)C(O)C(O)C1O (stereo unspecified),-1,x,-220,-3,-5,13,x,x,x,x,x
COc1ccc(-c2cc3ccc(OCc4nn[nH]n4)cc3oc2=O)cc1OC,76*,4,-301,51*,3,65*,67*,66*,91*,85*,72*
O=C1/C(=C\c2cccs2)Sc2ccc3ccccc3c21,92*,12,10,88*,37,98*,9,50*,80*,78*,2
COc1ccc(NC(=O)c2cc3ccccc3cc2O)cc1,51*,x,20,50,30,13,25,33,88*,44,8
O=C(Nc1ccc([N+](=O)[O-])cc1)Nc1ccon1,0,x,15,-11,13,1,x,x,x,x,x
O=C(NC1=NCCS1)c1ccc(OCC2CCCO2)cc1 (stereo unspecified),-5,26,0,0,46,5,x,x,x,x,x
CCCCNC(=O)C1C(c2ccc(OC)cc2)=Nc2ccccc2N1C(=O)Cc1cc(OC)cc(OC)c1 (stereo unspecified),x,x,-66,x,15,x,x,x,x,x,x
O=C(NC(=Nc1nc2ccccc2o1)NC(=O)c1ccccc1)c1ccccc1,-2,9,-351,-2,-16,-2,x,x,x,x,x
Oc1sc(C=Nc2ccccc2)c2ccccc12,28,23,-252,62*,-5,60*,81*,83*,96*,53*,82*
Cc1cc(N2CCOCC2)nc2ccc(NC(=O)C3CCCCC3)cc12,x,x,-320,x,12,x,x,x,x,x,x
Cc1c(C(=O)c2ccc(F)cc2F)c2ccccn2c1CCC#N,58*,x,-4,42,-11,26,11,9,-4,4,-1
